Records with an inconclusive call do not appear. Where a call stands in place of a potency, no number is given. Active and inactive are the calls of the source. The call rests on the fitted dose curve; in most records, active means well fitted antagonist curve with a large enough effect in the main read-out, with a control signal flat; inconclusive means small, poorly fitted or top-dose-only effect; inactive means no such curve, though single readings can be large or run the other way.
Target: Neuropeptide S receptor (Homo sapiens) (UniProt Q6W5P4)
Experiment: Confirmation Concentration-Response Assay for Antagonists of the Neuropeptide S Receptor: Calcium Signal Transduction, SAR for Probe
Procedure, shortened: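 CHO cells stably expressing human NPSR, loaded with calcium dye; compounds added, then stimulated with NPS (60 nM in stimulation reagent). Fluorescence (Ex 480, Em 520–560 nm) recorded kinetically on FDSS; AC50 from Hill fit.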

Chain of Neuropeptide S receptor (Homo sapiens) (Q6W5P4 whole entry, looked up): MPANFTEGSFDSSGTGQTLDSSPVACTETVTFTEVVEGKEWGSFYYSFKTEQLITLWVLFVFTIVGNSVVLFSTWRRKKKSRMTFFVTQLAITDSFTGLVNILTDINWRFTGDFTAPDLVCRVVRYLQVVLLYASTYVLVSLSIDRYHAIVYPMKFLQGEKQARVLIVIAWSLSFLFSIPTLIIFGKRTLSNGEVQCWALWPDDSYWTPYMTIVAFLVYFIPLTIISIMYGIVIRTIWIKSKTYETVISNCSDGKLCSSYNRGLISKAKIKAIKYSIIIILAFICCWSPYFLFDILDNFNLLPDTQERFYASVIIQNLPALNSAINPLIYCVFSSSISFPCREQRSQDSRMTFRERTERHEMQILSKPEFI

`Cc1c(P(=S)(c2ccccc2)c2ccccc2)c2ccccc2n1CCc1ccccc1` was tested, and the Potency was “inactive”.

For `COc1ccc(C2c3ccccc3Oc3ncn(CCN4CCOCC4)c(=N)c32)cc1OC` (stereo unspecified), the Potency was 0.694 µM (active).

With `Cc1cc2nc3ccc(=[N+](C)C)cc-3sc2cc1N` the Potency was “inactive”.

With `CC1(C)O[C@@H]2C[C@H]3[C@@H]4C[C@H](F)C5=CC(=O)CC[C@]5(C)[C@H]4[C@@H](O)C[C@]3(C)[C@]2(C(=O)CO)O1` the Potency was “inactive”.

For `COc1ccc(C2c3c(N)nc(Cc4ccccc4)nc3Oc3ccc4ccccc4c32)cc1OC` (stereo unspecified), the Potency was “inactive”.

`COc1ccc(C2c3c(N)nc(CCc4ccccc4)nc3Oc3ccc4ccccc4c32)cc1OC` (stereo unspecified) was tested, and the Potency was “inactive”.

For `C[n+]1cc(C(O)(c2ccccc2)c2ccccc2)n2ccccc21`, the Potency was “inactive”.

`COc1cccc(C2c3c(ncn(-c4cccc(Cl)c4)c3=N)Oc3ccc4ccccc4c32)c1` (stereo unspecified) was tested, and the Potency was 8.74 µM (active).

With `Cc1cc(C)n(-c2nc(NC(C)C)nc(NC(C)C)n2)n1` the Potency was “inactive”.

For `COc1ccc(C2c3ccc4ccccc4c3Oc3ncn(CCN4CCOCC4)c(=N)c32)cc1OC` (stereo unspecified), the Potency was 8.74 µM (active).

For `CC(C)Cc1nc(N2CCN(C(=O)c3ccccc3)CC2)c(C#N)c2c1CCC2`, the Potency was “inactive”.

For `COc1cccc(C2c3c(ncn(-c4ccccc4C)c3=N)Oc3ccc4ccccc4c32)c1` (stereo unspecified), the Potency was 5.52 µM (active).

For `Cc1ccc(NC(=S)NNC(C)(C)C)cc1`, the Potency was “inactive”.

For `Cc1ccc(Nc2cc(C)nn2-c2nc(C)cc(C)n2)cc1`, the Potency was “inactive”.

In the case of `NC(=O)OCC(COC(N)=O)c1ccccc1`, the Potency is reported as “inactive”.

In the case of `COc1ccc(C2c3c(nc(Cc4ccccc4)[nH]c3=O)Oc3ccc4ccccc4c32)cc1OC` (stereo unspecified), the Potency is reported as “inactive”.

For `O=[N+]([O-])c1ccc(-c2nc(C(Cl)Cl)c3ccccc3n2)cc1`, the Potency was “inactive”.

`COc1ccc(C2c3c(nc(C)[nH]c3=O)Oc3ccc4ccccc4c32)cc1OC` (stereo unspecified) was tested, and the Potency was “inactive”.

In the case of `CCOC(=O)c1ccc(-n2cnc3c(c2=N)C(c2cccc(OC)c2)c2c(ccc4ccccc24)O3)cc1` (stereo unspecified), the Potency is reported as 2.76 µM (active).

For `COC(=O)c1ccc(C(=O)OC)c(NC(=O)CSc2cccc[n+]2[O-])c1`, the Potency was “inactive”.

In the case of `O=C(NCc1ccc(F)cc1)n1cc(P(=S)(c2ccccc2)c2ccccc2)c2ccccc21`, the Potency is reported as “inactive”.

Reference: PubChem BioAssay AID2567 (National Center for Advancing Translational Sciences (NCATS), 2010)
